Compound activity as filed in PubChem BioAssay.
Shown are actives, neighbours in structure and some others; about 12% of the full set was active somewhere.
G9a inh = inhibitors of human histone lysine methyltransferase G9a. Q96KQ7. G9a H3K9 monomethylation, AlphaScreen, 2 h. Potency, µM (series often up to 102 µM), for the others: at the top dose activity, negative = inhibition, most hits filed as inhibitors. 350,000 compounds, 8.8% hits. AID 504332; further: on the % scale 0 is the no-effect control and ±100 the full control effect; nearly all actives have a fitted effect of over 75% in size
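G9a (20 nM) preincubated 15 min RT with compounds, then 500 nM biotinylated H3K9 peptide and 20 uM SAM added; 2 h RT reaction. Monomethyl-H3K9 product detected by AlphaScreen with anti-H3K9me1 antibody, streptavidin donor and anti-rabbit IgG acceptor beads.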
JMJD2A Tudor = JMJD2A Tudor domain (human) inhibition. AlphaScreen JMJD2A-Tudor / H3K4me3 peptide binding. Potency, µM (doses to about 114 µM), for the others: at the top dose activity change, negative = inhibition, most hits filed as inhibitors. 390,000 compounds, 4.4% hits. AID 504339; further: on the % scale 0 is the no-effect control and ±100 the full control effect; nearly all actives have a fitted effect of over 50% in size
BAZ2B inh = inhibitors of human BAZ2B bromodomain; Potency, µM (top dose mostly 114 µM), without a hit: at the top dose activity change, negative = inhibition, actives largely listed as inhibitors; 360,000 compounds, 4.4% hits; Q9UIF8; AlphaScreen BAZ2B-H3K14Ac peptide displacement; further: on the % scale 0 is the no-effect control and ±100 the full control effect; nearly all actives have a fitted effect of over 60% in size
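Complex of BAZ2B and biotin-H3K14Ac (50 nM apiece) forms over 30 min at RT, then faces library compounds up to 110 uM for another 30 min; AlphaScreen beads added, 20 min dark incubation, luminescence read.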
HP1b chromo inh = inhibitors of HP1-beta chromodomain binding to methylated histone tails. P83916. AlphaScreen HP1-beta / biotin-H3K9me3 peptide binding. Potency, µM (highest dose often 114 µM), inactives show at the top dose activity change, negative = inhibition, hits mostly inhibitors. 390,000 compounds, 0.56% hits. AID 540317; further: nearly all actives have a fitted effect of over 70% in size
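AlphaScreen: HP1-beta (50 nM) preformed 30 min with biotin-H3(1-18)K9me3 peptide (50 nM) in PBS pH 7.4, 0.01% Tween-20. Compound added for 30 min at RT, then streptavidin donor/nickel chelate acceptor beads (10 ug/mL) for 30 min.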
L3MBTL1 block = blocks human L3MBTL1. Potency, µM (top dose mostly 57.1 µM), for inactives: at the top dose activity, negative = inhibition, most hits filed as inhibitors. AlphaScreen L3MBTL1–H3K9me1 peptide binding. Q9Y468. 230,000 compounds, 0.66% hits; further: on the % scale 0 is the no-effect control and ±100 the full control effect; nearly all actives have a fitted effect of over 60% in size
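First, the protein-peptide complex forms for 30 min at room temperature (L3MBTL1 50 nM, biotinylated H3K9me1 peptide 75 nM). Next, compounds are pin-transferred and incubated 30 min. Finally, AlphaScreen beads are added and read after 30 min.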
Sfp inh = inhibitors of Bacillus subtilis Sfp phosphopantetheinyl transferase | AID 1490 | Potency, µM, for inactives: largest response in the series, negative = inhibition, actives largely listed as inhibitors | Biochemical Sfp PPTase activity, qHTS | 310,000 compounds, 3.5% hits;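 further: the enzyme is Sfp with the accession as filed and its product quenches rhodamine fluorescence; 0% = enzyme reaction without inhibitor and -100% = no enzyme wells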
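Fluorescence-quenching assay: 15 nM Sfp-PPTase preincubated 15 min at room temperature with compound, then 5 uM rhodamine-CoA and 12.5 uM BHQ-2-labelled YbbR peptide added. Fluorescence (ex 525/em 598 nm) read at start and after 30 min; difference gives rate.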
The depositor's hits bear a star; ? = inconclusive; nt = no result given; [ ] = dose if it differs, or a comment. The call rests on the fitted dose curve; in most records, active means well fitted curve in the direction sought with a large enough effect; inconclusive means small, poorly fitted or top-dose-only effect, or another doubt; inactive means no such curve, though single readings can be large; an effect the other way counts as inactive or inconclusive. Potency means the concentration at half of the fitted maximal effect.

SMILES | G9a inh | JMJD2A Tudor | BAZ2B inh | HP1b chromo inh | L3MBTL1 block | Sfp inh
CCOc1ccccc1NC(=O)CCNS(=O)(=O)c1ccc(NC(C)=O)cc1 | 19% | 3% | 4% | 38% | nt | 13%
CSCSC1=C(C#N)C(c2ccccc2Cl)C(C(C)=O)=C(C)N1 (configuration not stated) | 4µM* | -29% | 30% | 59% | 9% | ?
O=C(CCCn1c(=O)c2cccn2c2ccccc21)NCc1ccccc1Br | -5%[59 µM] | -5% | 3% | 37% | nt | nt
Cc1nc2cc(N3CCCCC3)c(NC(=O)c3cccnc3)cc2c(=O)n1Cc1ccccc1 | -10%[59 µM] | -3% | 1% | 38% | 2% | 8%
COc1ccc(-c2csc(NC(=O)CN3C(=O)NC4(CCCC4)C3=O)n2)c(OC)c1 | 50µM* | -30% | -4% | 0% | -9% | nt
O=C(NCc1ccccc1F)c1ccc(CN2CC(=O)N3CCCCC3C2=O)cc1 (configuration not stated) | -9%[59 µM] | -10% | -6% | 14% | nt | nt
COc1ccc2c(c1)c1c(c(=O)n(-c3ccccc3C)c(=O)n1CC(=O)Nc1c(C)cccc1C)n2C | -17%[59 µM] | -5% | -10% | 21% | nt | nt
CC1CCN(C(=O)c2cc(-c3ccco3)on2)CC1 | ? | -13% | 0% | 1% | nt | 1%
Cc1cc(C)[n+]2[nH]c(N)c(N=Nc3ccccc3)c2n1 | ? | -30% | ? | -5% | -19% | 22%
Cc1c(Cl)cccc1NC(=O)CCN1CCOCC1 | 40µM* | -3% | 4% | 32% | -1% | 0%
CC(C)(C)c1ccc(C(=O)NC(=S)NNC(=O)c2cccs2)cc1 | 40µM* | ? | -37% | -25% | 7% | -26%
COc1cc2nc(CN(C)CC(=O)Nc3ccc(N4CCOCC4)cc3)[nH]c(=O)c2cc1OC | -6%[59 µM] | 2%[57.1 µM] | -8% | -17% | 1% | 3.5µM*
COc1ccc2nc3oc(C(=O)N(C)c4ccc(Cl)cc4)cc3cc2c1 | -24%[59 µM] | -14% | nt | 30% | nt | nt
FC(F)(F)c1cnc(NNC(=S)Nc2ccccc2Cl)c(Cl)c1 | 40µM* | -27% | 7% | -19% | 11% | 3%
COc1ccc(-c2nn(-c3ccccc3)cc2/C=N/NC(=O)c2ccc(Br)o2)cc1 | 11%[12.7 µM] | 5%[11.4 µM] | -9% | ? | 35µM* | 25%
Cc1csc(NC(=O)C2C3C=CC(O3)C2C(=O)O)n1 (configuration not stated) | ? | 25µM* | -30% | 11% | ? | ?
CN1CCc2nc3sc(C(=O)Nc4ccccc4C(F)(F)F)c(N)c3cc2C1 | 13µM* | ? | ? | 14% | nt | nt
C/C(=N\NC(=O)c1nnn(-c2nonc2N)c1CN(C)c1ccccc1)c1ccccn1 | 49%[59 µM] | 22µM* | 8.9µM* | 35% | nt | 10%
O=C(C1CCN(S(=O)(=O)c2ccccc2)CC1)N1CCc2ccccc21 | nt | -11% | -6% | 30% | nt | ?
CCN1CCN(c2nc(Nc3cccc(OC)c3)nc(N)c2[N+](=O)[O-])CC1 | 24%[2.33 µM] | ? | -17% | 6% | nt | 17%
O=C1CN(S(=O)(=O)c2ccc3c(c2)OCCO3)CCN1S(=O)(=O)c1c(F)cccc1F | nt | -16% | nt | nt | nt | nt
CCOC(=O)c1c(C)[nH]c(C)c1S(=O)(=O)N1CCN(c2ccc(Cl)cc2)CC1 | ? | -32% | -39% | -6% | nt | nt
Cc1ccc2nc(NC(=S)NC(=O)c3ccco3)sc2c1 | 50µM* | -16% | -7% | -11% | -9% | ?
O=C1C2CC=C(Cl)CC2C(=O)N1CC1OCCc2ccccc21 (configuration not stated) | ? | -4% | -10% | 35% | nt | -15%
COc1cccc(Cc2nc3ccccc3nc2SCC(=O)N2CCCc3ccccc32)c1 | -9%[59 µM] | -10% | 15% | 26%[57 µM] | nt | nt
Cc1ccc(CN(C(=O)COc2ccc(C(C)(C)C)cc2)C2CCS(=O)(=O)C2)o1 (configuration not stated) | -46%[59 µM] | ? | -30% | -10% | nt | nt
